Screening results (PubChem BioAssay)
Most compounds without a hit are left out; they make up all but 3.5% or so of the library.
TEAD-YAP inh: TEAD-YAP interaction inhibition, primary screen, TEAD-YAP interaction inhibitor project, luminescence, HEK-TIYL cells; TEAD-Gal4/YAP UAS-luciferase luminescence; inhibition, % at 9.12 µM; hit rate 1.4% among 640,000; AID 1259422, 2018; in the data active = inhibition above about 32%;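 also: 0% = median of test compound wells and 100% = reference inhibitor wells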
MITF primary: MITF inhibitors, primary screen, biochemical, AlphaScreen, human; Microphthalmia-associated transcription factor (Homo sapiens), O75030; AlphaScreen MITF homodimerization, bead proximity signal; inhibition, % at 2.6 µM; hit rate 0.91% among 650,000; AID 1259374, 2018; in the data active = inhibition above about 50%;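 also: 0% = vehicle wells with protein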
Target sequence (O75030 whole entry, looked up): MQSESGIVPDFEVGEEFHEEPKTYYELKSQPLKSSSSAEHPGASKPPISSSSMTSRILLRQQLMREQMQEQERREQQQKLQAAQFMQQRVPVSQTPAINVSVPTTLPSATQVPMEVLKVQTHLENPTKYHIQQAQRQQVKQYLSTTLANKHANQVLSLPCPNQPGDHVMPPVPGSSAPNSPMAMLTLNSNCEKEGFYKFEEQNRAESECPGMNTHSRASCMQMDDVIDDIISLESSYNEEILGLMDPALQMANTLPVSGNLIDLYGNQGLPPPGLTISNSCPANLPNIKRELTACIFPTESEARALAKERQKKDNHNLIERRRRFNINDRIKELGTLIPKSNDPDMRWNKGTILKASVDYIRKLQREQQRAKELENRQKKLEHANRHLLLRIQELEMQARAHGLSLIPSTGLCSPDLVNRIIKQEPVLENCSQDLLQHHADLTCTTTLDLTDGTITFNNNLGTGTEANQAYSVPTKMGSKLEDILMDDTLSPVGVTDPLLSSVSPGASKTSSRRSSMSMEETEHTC
GPR151 activ: activators of human GPR151, primary screen, cell-based, PathHunter beta-arrestin, luminescence; hit rate 1% among 650,000; PathHunter beta-arrestin GPR151 cells; activation, % at 11.2 µM; G-protein coupled receptor 151 (Homo sapiens), Q8TDV0; in the data active = activation above about 4.9%;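 also: 0% = median of compound wells and 100% = cells with positive control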
FBW7 activator: FBW7 E3 ligase activators, primary screen, biochemical, AlphaScreen, human. hit rate 0.13% among 650,000. AID 1259310, 2017. AlphaScreen FBW7–phospho-cyclin E peptide binding, activator screen. normalized activity (activation), % at 26.1 µM; in the data active = normalized activity above about 1.9%;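 also: purified mutant Fbw7 with reduced substrate affinity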
* marks the source's active call; other numbers are inactive results; x = no result given; ! = not active in a repeat.

SMILES	TEAD-YAP inh	MITF primary	GPR151 activ	FBW7 activator
COc1cc(/C=C2/SC(=Nc3ccc(O)cc3)NC2=O)ccc1O	48.7*	10.4	1.1	0.0
CCOC(=O)C1=CN(c2ccc(C)cc2)C=C(C(=O)OCC)C1c1ccc(OC)c(OC)c1	4.8	-8.1	-0.9	0.3
Cc1noc(/C=C/c2ccco2)c1S(=O)(=O)N1CCC(C(=O)Nc2nccs2)CC1	-11.9	58.1*	0.2	-0.3
Cc1ncn(-c2ccc(Nc3nccc(NC4CCN(C(=O)OC(C)(C)C)C4)n3)cc2)n1 (stereo unspecified)	46.3*	6.6	0.7	0.1
COc1cc(C2c3c(-c4ccc(F)cc4)n[nH]c3C(=O)N2c2ccccc2)ccc1O (stereo unspecified)	-1.8	3.8	0.7	0.0
Cc1cc(C)c2c(c1)[C@@H]1C=CC[C@@H]1[C@H](c1ccc(C(=O)O)cc1)N2	16.5	8.5	-1.4	-0.1
CC(C)NC(=O)C(=O)N/N=C/c1ccc(OCc2ccc(Cl)cc2)cc1	-6.0	-4.2	-0.7	-0.1
COCCNC(=O)CCC1CCN(C(=O)CCOc2ccccc2)CC1	-4.4	-12.8	-1.5	-0.1
Cc1ccc(-c2nc(-c3ccccn3)no2)cc1	95.0*	3.9	-11.5	0.0
COc1ccc(-n2nc3c(c2NC(=O)c2c(F)cccc2Cl)CSC3)cc1	6.5	-1.6	0.2	0.6
O=C(NCc1ccco1)c1cccn2c(=O)c3cc4ccccc4cc3nc12	-7.5	-5.1	-1.3	-0.3
CCC1CCCCN1C(=O)c1nn2c(c1Br)NC(c1ccccc1)CC2C(F)(F)F (stereo unspecified)	-1.6	9.3	0.3	0.2
Cc1nc(N=Nc2cc(S(=O)(=O)O)c3cc([N+](=O)[O-])cc(S(=O)(=O)O)c3c2)c(COP(=O)(O)O)c(C=O)c1O	-12.1	77.2*!	-1.3	-0.2
Nc1nc(Nc2ccc3c(c2)OCO3)cc(Nc2nccc3ccccc23)n1	36.5*	10.5	-1.1	-0.1
COc1ccc(Nc2nc(C)cc(NCc3cccc(C(F)(F)F)c3)n2)cc1	37.6*	5.7	-0.4	0.0
Cc1c2cnn(CC(=O)NC3CCC(C)CC3)c(=O)c2c(C)n1Cc1ccccc1 (stereo unspecified)	4.8	17.4	1.5	0.5
CCN(CC)c1ncnc2c1cnn2-c1ccc(Cl)cc1	69.7*	-6.0	0.2	-0.1
Cc1cnc(CNc2cc(-c3ccccc3F)nc(-c3cccnc3)n2)nc1	43.3*	14.9	0.4	-0.4
Nc1nonc1C(=O)N/N=C/c1ccc(O)cc1O	9.1	94.4*	-6.8	-0.6
Cc1ccc(S(=O)(=O)Cc2ccc(C(=O)N3CCN(c4ccccc4)CC3)o2)cc1	40.4*	15.9	-0.5	-0.2
COCCCNc1cccc(Nc2cc(C)nn2-c2ccc(Cl)cc2)n1	26.6	-17.5	2.3	0.3
O=C(N/N=C/c1ccc(O)cc1O)c1ccccc1O	52.1*	4.1	-0.5	-1.1
Cc1ncn(-c2ccc(Nc3ncc(Cl)c(-c4cnn(C)c4)n3)cc2)n1	72.5*	-15.6	-0.8	-0.2
C/C(N)=C(/C#N)C(=O)CSc1ccc(C)c(C)c1	36.2*	-3.1	-1.2	0.1
c1ccc(-n2cnc3c(NC4CC4)nc(Nc4ccccn4)nc32)cc1	47.0*	6.8	-0.2	0.0
SMILES	TEAD-YAP inh	MITF primary	GPR151 activ	FBW7 activator
O=C(O)CC(NC(=O)C12CC3CC(CC(C3)C1)C2)c1ccc(Cl)cc1 (stereo unspecified)	11.8	0.6	1.8	0.0
Oc1ccccc1/C=N\Nc1ncc(F)c(N2CCOCC2)n1	-27.1	87.6*	0.1	-0.6
O=C(NCc1ccco1)C1CC12CCN(Cc1cccn1-c1ccccn1)CC2 (stereo unspecified)	-12.3	-2.8	0.6	0.0
CCN1CCN(Cc2ccc(NC(=O)Nc3ccc(OC)cc3)cc2)CC1	-33.2	22.0	3.1	0.7
COCCNc1cc(-c2ccc(F)cc2)nc(-c2ccccn2)n1	73.7*	13.2	-1.9	-0.6
O=C(c1cc([N+](=O)[O-])cc([N+](=O)[O-])c1)n1cnc2ccccc21	-7.2	20.8	-0.9	1.0
O=C(CNc1ccc2ccccc2c1)N/N=C/c1ccc(O)cc1O	39.9*	-3.9	1.9	-0.3
O=C(NCc1ccc(C(=O)NCc2ccco2)cc1)c1ccc(Br)cc1	0.4	-1.8	-1.0	-0.2
O=C1N=C(N2CCOCC2)S/C1=C\c1c2ccccc2cc2ccccc12	4.5	14.8	1.3	0.1
CC(=O)Oc1cccc(/C=c2/sc3nc(-c4ccccc4)nn3c2=O)c1	8.9	4.8	0.4	-0.1
Cc1ccc(CN2CCN(C3CCCC3)CC2)cc1	0.6	38.2	1.2	-0.1
Cc1ccc(C)c(NC(=O)c2cccc3nc4ccccc4nc23)c1	6.6	-1.2	-1.2	-0.2
Nc1nc(N)nc(CCCn2c(-c3nonc3N)nc3ccccc32)n1	57.3*	12.4	-0.3	0.0
COc1cccc(NC(=O)c2cc(C(C)C)n(-c3nc4ccccc4s3)n2)c1	48.2*	-11.3	0.0	0.0
COc1ccc(CNc2ccc3ncc(-c4cccc(CO)c4)n3n2)cc1	32.8*	-21.5	-0.7	-0.1
COc1ccc(C)cc1NC(=O)CSc1nc2cc3c(cc2cc1C#N)OCCO3	67.0*	5.4	-0.3	0.2
O=C(O)CCCCCN1C(=O)/C(=C\c2ccco2)SC1=S	36.9*	43.2	-0.5	-0.1
Cc1ccc(C(=O)O)cc1NC(=O)Nc1ccc([N+](=O)[O-])cc1	9.7	4.9	2.3	-0.2
O=C(CCCCC(=O)Nc1ccc(F)cc1F)Nc1ccc(F)cc1F	6.4	5.2	1.5	0.0
CCOc1c(Br)cc(/C=C/C(=O)O)cc1OC	-4.9	5.3	1.0	0.2
c1ccc(-c2ccc(-c3nc(-c4ccccn4)no3)cc2)cc1	94.5*	-2.4	-11.7	0.1
Cc1sc(NC(=O)CCl)nc1-c1ccc2c(c1)CCN2S(C)(=O)=O	-10.1	17.6	-0.2	0.0
CCOc1ccccc1C1SCC(C(=O)O)N1C(C)=O (stereo unspecified)	-5.7	-10.8	-0.3	-0.1
